Experimental data as given in PubChem BioAssay AID1053125 (Broad Institute, 2014).
Results with a measured potency or affinity are listed apart. Activity calls are given as the source filed them.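 The calls were made as follows: active = viability loss whose fitted half-maximal concentration is at most twice the top valid tested dose; inconclusive = flat curve with 30 to 70% loss, or poor fit; inactive = the rest.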

Assay: HepG2 cell cytotoxicity, dose response, cytotoxicity control, ATP luminescence, cherry-pick, set 6 (AID 1053125);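 also: negative values mean loss of viability signal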
Details: HepG2 viability, ATP luminescence (CellTiter-Glo), 72 h; series mostly up to 26 µM; activity change, negative = cytotoxicity: at the top concentration

Row | SMILES | activity change, negative = cytotoxicity
1 | COc1cccc(N2CCN(C(=O)C3CCCN(S(=O)(=O)c4cnc[nH]4)C3)CC2)c1 (stereo not given) | 29.5% (inactive)
2 | C[C@H](NC(=O)c1nc[nH]c1C(=O)N[C@@H](Cc1ccccc1)C(=O)OC(C)(C)C)C(=O)OCc1ccccc1 | 1.48% (inactive)
3 | O=C(O)c1cccc(NC(=O)c2cn(-c3ccccc3)nc2-c2cccc(Br)c2)c1 | -7.45% (inactive)
4 | CCOC(=O)C1CCCN(CCCc2ccccc2)C1 (stereo not given) | -13.1% (inactive)
5 | CCN(CC)c1ccc2cc(C#N)c(=O)oc2c1 | 3.25% (inactive)
6 | CCOCCCNc1c(CC)c(C)c(C#N)c2nc3ccccc3n12 | -11.8% (inactive)
7 | O=C1CCc2cc(S(=O)(=O)NC(Cc3ccccc3)C(=O)NCCC3=CCCCC3)ccc2N1 (stereo not given) | 5.87% (inactive)
8 | COc1ccccc1C1C2=C(CC(C)(C)CC2=O)N(CC(=O)O)C2=C1C(=O)CC(C)(C)C2 | 7.42% (inactive)
9 | O=c1[nH]c2ccccc2nc1/C=C/c1ccccc1 | -10.8% (inactive)
10 | CCCN1CCc2c(sc(NC(=O)C3CCN(S(=O)(=O)c4cccs4)CC3)c2C(N)=O)C1 | -10.9% (inactive)
11 | O=c1[nH]c(=O)c2nc(-c3ccc(Cl)cc3)cnc2[nH]1 | -2.93% (inactive)
12 | COCCN1C=C(C(=O)OC)C(c2ccc(Cl)cc2)C(C(=O)OC)=C1 | -14.3% (inactive)
13 | COCCNC(=O)c1cc2c(=O)n3cccc(C)c3nc2n(Cc2ccncc2)c1=N | -8.89% (inactive)
14 | COc1ccccc1NS(=O)(=O)c1cc(NC(=O)CCNC(C)=O)ccc1C | -4.09% (inactive)
15 | CN1c2ccc(Cl)cc2C(=O)NC1C1CC=CCC1 (stereo not given) | -1.75% (inactive)
16 | CCOCCCNc1nc2nc3ccc(C)cn3c(=O)c2cc1C(=O)NCC1CCCO1 (stereo not given) | -3.61% (inactive)
17 | CCN(CC)Cc1c(O)c(Cl)cc2c(C)cc(=O)oc12 | 1.66% (inactive)
18 | CN1CCc2c(sc(NC(=O)Cc3ccccc3)c2C#N)C1 | -7.87% (inactive)

Row | SMILES | activity change, negative = cytotoxicity
19 | Cc1ccc2c(c1)N(C(=O)CCC(=O)NCCCN1CCOCC1)CC(C)O2 (stereo not given) | -15.4% (inactive)
20 | Cc1ccc(O)c(NC(=S)NC(=O)COc2ccc(Br)cc2)c1 | 13.5% (inactive)
21 | CCC(=O)N1C(C(=O)NCc2ccc(OC)cc2)CSC1c1ccc(OC)cc1 (stereo not given) | -8.23% (inactive)
22 | O=C(Cn1ccc([N+](=O)[O-])n1)N1CCCCCC1 | -2.07% (inactive)
23 | CCOc1ccc(C2C(C#N)=C(N)Oc3cc(O)ccc32)cc1OCC (stereo not given) | 10% (inactive)
24 | CCN1C(=O)c2cccc3c(S(=O)(=O)N(C)C)ccc1c23 | -11.1% (inactive)
25 | CCN(CC)c1ccc2cc(S(=O)(=O)c3ccc(Cl)cc3)c(=O)oc2c1 | -11.5% (inactive)
26 | CCn1c(=N)c(S(=O)(=O)c2ccccc2)cc2c(=O)n3ccccc3nc21 | -12.9% (inactive)
27 | O=C(Nc1ccc2c(c1)OCCO2)c1ccc(NC(=O)C2CCCO2)cc1 (stereo not given) | -12.3% (inactive)
28 | CC(C)CCN1C(=O)c2cccc3c(N)ccc(c23)C1=O | 27.9% (inactive)
29 | O=c1oc2c(CN3CCCCC3)c(O)ccc2cc1-c1nc2ccccc2[nH]1 | -10.6% (inactive)
30 | Cc1nc2ccccc2c2oc(C(=O)NCCCN3CCC(C)CC3)cc12 | -12.2% (inactive)
31 | CCC(=O)NCCCNc1nc2c(C)cccc2cc1C#N | -13.7% (inactive)
32 | CCN(CC)c1ccc2c(C)c(Cl)c(=O)oc2c1 | -0.392% (inactive)
33 | CN1CCN(c2nc3ccccn3c(=O)c2/C=C(\C#N)S(=O)(=O)c2ccccc2)CC1 | 1.83% (inactive)
34 | CC1CCN(S(=O)(=O)N2CCC(C(=O)NC3CCCC3)CC2)CC1 | -3.91% (inactive)
35 | CCOC(=O)C(NC(=O)c1ccccc1)(OCC1(CC)COC1)C(F)(F)F (stereo not given) | -2.01% (inactive)
